In PubChem BioAssay AID1619 (SRMLSC, 2009):
Hit rate of the full screen: of about 220,000 compounds, about 830 (0.38%) were called active.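 How the source made its calls: active means compound inhibiting the enzyme by more than half at any dose during confirmatory dose-response retesting; inconclusive means strong single-dose inhibitors picked by rank but not retested; inactive means the rest.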 The list is a sample of the results. Measured potencies and affinities stand elsewhere. Residues, ends and D or L forms follow the SMILES beside them. *: point of attachment. Bz = O=C(c1ccccc1)*

The compounds below were run against Leucine aminopeptidase (Plasmodium falciparum (isolate 3D7)) (UniProt Q8IL11) (assay: P. falciparum M17LAP inhibitors, primary screen, biochemical, fluorogenic H-Leu-NHMec substrate, 1536-well (AID 1619;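 further: plate controls were full reaction with DMSO carrier for no effect and no enzyme background for full effect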)). Settings: recombinant M17LAP, H-Leu-NHMec fluorogenic kinetic assay; at 30 µM; hits give high values.
Leucine aminopeptidase (Plasmodium falciparum (isolate 3D7)), sequence (Q8IL11 whole entry, looked up): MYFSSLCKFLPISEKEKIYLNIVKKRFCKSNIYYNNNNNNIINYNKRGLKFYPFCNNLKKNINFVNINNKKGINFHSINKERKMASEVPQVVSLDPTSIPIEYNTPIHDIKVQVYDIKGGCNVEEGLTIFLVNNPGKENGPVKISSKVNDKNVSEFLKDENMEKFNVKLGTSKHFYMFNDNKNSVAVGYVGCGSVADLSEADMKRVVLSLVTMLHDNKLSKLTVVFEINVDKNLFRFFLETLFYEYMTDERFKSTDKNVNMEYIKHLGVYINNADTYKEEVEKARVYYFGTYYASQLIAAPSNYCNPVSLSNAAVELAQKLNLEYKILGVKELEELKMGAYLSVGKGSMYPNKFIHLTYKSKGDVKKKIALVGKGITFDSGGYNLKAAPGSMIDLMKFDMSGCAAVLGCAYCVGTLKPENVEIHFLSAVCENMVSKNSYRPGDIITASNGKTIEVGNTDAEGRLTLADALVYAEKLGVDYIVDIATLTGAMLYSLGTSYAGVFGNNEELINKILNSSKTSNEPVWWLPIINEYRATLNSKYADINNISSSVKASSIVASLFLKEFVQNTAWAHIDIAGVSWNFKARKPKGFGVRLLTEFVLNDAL

inhibition, inactive:
Cc1ccc(S(=O)(=O)N2CCOCC2)cc1NC(=O)CN1CCN(c2ccc(O)cc2)CC1 -10.2%
Cc1nn(Cc2c(Cl)cccc2Cl)c(C)c1NC(=O)CCCn1nc(C)c([N+](=O)[O-])c1C -7.34%
CCOc1ccc(NC(=S)NN2C(C)CCCC2C)cc1 (stereo unspecified) -3.03%
C[C@@H]1NC(=O)c2cc([N+](=O)[O-])cc(I)c2OCC[C@@H](C(N)=O)NC(=O)[C@H](CCCCN)NC1=O 21.6%
CCCCC(=O)NC(=S)Nc1cccc(NC(=O)c2ccccc2)c1 2.99%
O=C(NCc1ccc2c(c1)OCO2)C1CCC(CNc2c(N3CCCC3)c(=O)c2=O)CC1 (stereo unspecified) 9.79%
Cc1noc(C)c1CSCc1ccc(Cl)cc1 2.99%
COc1ccc(-c2nc(=S)n3ccsc3n2)cc1OC -2.9%
O=C(NCc1ccccc1)N1CCN(c2ccc(F)cc2)CC1 13.1%
O=C(c1ccc(S(=O)(=O)N2CCOCC2)cc1)N1CCOCC1 -9.29%
Cc1cc(C)cc(-n2c(SCC(=O)NCc3ccc4c(c3)OCO4)nc3ccccc3c2=O)c1 19.8%
O=C1CCCC/C1=C/Nc1ccc(S(=O)(=O)Nc2ncccn2)cc1 6.19%
Cc1cc(C)nc(NS(=O)(=O)c2ccc(Br)cc2)n1 15.3%
C=CCOC(=O)c1c(C)nc2cc3c(cc2c1C)OCO3 9.48%
Cc1ccc(C(=O)CC(C(=O)O)n2cnc([N+](=O)[O-])n2)cc1 (stereo unspecified) 11.1%
O=C(c1ccco1)c1cn(CC(=O)N2CCCCC2)c2ccccc12 33.5%
O=C(NCc1ccco1)C(=O)c1cn(CC(=O)N2CCCCC2)c2ccccc12 8.43%
CCN(CC)C(=O)Cn1cc(C(=O)C(=O)NCc2ccco2)c2ccccc21 25.3%
O=C(NCc1cccs1)C(=O)c1cn(CC(=O)N2CCCC2)c2ccccc12 24.7%
Cc1ccc(N=C(NO)c2nonc2N)c(C)c1 14.3%
O=C(Cn1c(=O)oc2ccccc21)NCCc1ccccc1Cl 1.7%
NC(=S)c1ncc(C(F)(F)F)cc1Cl -12.7%
CC(C)NC(=O)c1cnc(Sc2ncc(C(F)(F)F)cc2Cl)n1C 6.92%
O=C(c1cc[n+]([O-])cc1)N1CCc2c([nH]c3ccccc23)C1c1ccccc1Cl (stereo unspecified) 15.1%
O=C(c1nc(-c2ccccc2)n(-c2ccccc2)n1)N1CCN(S(=O)(=O)c2ccccc2)CC1 -12.4%
CCOc1ccc(C(=O)NCC(=O)OCc2cc(C(C)=O)ccc2OC)cc1 3.31%
CCC(C)C(NC(=O)c1ccccc1NC(=O)c1ccco1)C(=O)NNC(=O)c1ccncc1 (stereo unspecified) 3.96%
O=C(O)C12CC3CC(C1)CC(n1ncc(N4CCN(c5ccccc5)CC4)c(Cl)c1=O)(C3)C2 61.6%
CCc1ccc(Nc2cnn(C34CC5CC(CC(CC(=O)O)(C5)C3)C4)c(=O)c2Cl)cc1 53.3%
Cc1cccc(Nc2cnn(C34CC5CC(CC(CC(=O)O)(C5)C3)C4)c(=O)c2Cl)c1 39.2%
CC(=O)c1ccc(Nc2cnn(C34CC5CC(CC(CC(=O)O)(C5)C3)C4)c(=O)c2Cl)cc1 46.4%
Cc1cc(C)cc(Nc2cnn(C34CC5CC(CC(CC(=O)O)(C5)C3)C4)c(=O)c2Cl)c1 45.8%
O=C(O)C12C[C@H]3C[C@@H](C1)CC(n1ncc(N4CCN(c5ccccc5)CC4)c(Cl)c1=O)(C3)C2 36.9%
CCOC(=O)c1csc(NC(=O)CSc2nnnn2-c2ccc(OC)c(OC)c2)n1 11.3%
COc1cccc(-n2c(SCC(=O)N3CCCCC3)nc3c([nH]c4ccccc43)c2=O)c1 -3.56%
CC(=O)NC(Cc1ccccc1)C(=O)NC1CCN(C(=O)c2ccc([N+](=O)[O-])cc2)CC1 (stereo unspecified) -3.72%
O=C(NC(Cc1ccccc1)C(=O)NC(Cc1ccccc1)C(=O)O)c1ccccc1 (stereo not drawn) (Bz-Phe-Phe-OH; configuration not given here) 45.6%
O=C(O)CCC(NC(=O)C(Cc1ccc2c(c1)OCO2)NC(=O)c1ccccc1)C(=O)O (stereo unspecified) 46.2%
O=C(O)c1ccc(-n2cccc2/C=C2/NC(=O)N(c3ccccc3)C2=O)cc1 11.3%
O=C(O)c1ccc(COc2ccccc2/C=C2/NC(=O)N(c3cccc(Cl)c3)C2=O)cc1 7.83%
CC1=C(C)CC(C(=O)Nc2nc(-c3ccc(F)cc3)c(C)s2)C(C(=O)O)C1 (stereo unspecified) 48.9%
CCc1noc(C)c1C(=O)Nc1nc(-c2cc(C)ccc2C)c(C)s1 -3.18%
CC(=O)C1=C(O)C(=O)N(Cc2ccco2)C1c1ccc(F)cc1 (stereo unspecified) 11%
CC(=O)C1=C(O)C(=O)N(Cc2ccco2)C1c1ccccc1 (stereo unspecified) 6.17%
Cc1ccc(S(=O)(=O)N2CCCC2C(=O)N2CCCCCC2)cc1 (stereo unspecified) -4.09%
COc1ccc2c(C(F)(F)F)cc(=O)oc2c1C -5.82%
CC(Sc1nc(-c2ccccc2)cs1)C(=O)Nc1ccc(Cl)cn1 (stereo unspecified) 13.8%
CC(Sc1nc(-c2ccc(F)cc2)cs1)C(=O)Nc1ccc(Cl)cn1 (stereo unspecified) 15.1%
Cn1c(=O)c(C(=O)Nc2ccccc2S(N)(=O)=O)c(O)c2ccccc21 -0.17%
COC(=O)C(C)(C)ONC(=O)Nc1ccccc1Cl -4.74%
CCN(CC)C(=O)c1ccc(N)cc1 7.5%
COc1ccc(Oc2ccc(/C=C/C(=O)c3ccc(O)cc3)cc2[N+](=O)[O-])cc1 12.4%
CC(C)(C)C1(C)OC(C(N)=O)C(C(N)=O)O1 (stereo unspecified) 8.29%
Cc1cc(=O)oc2c1c(C(F)(F)F)nn2-c1ccccc1 2.02%
CCOC(=O)C1CSC(CC(=O)Nc2ccc(Cl)cc2)C(=O)N1 (stereo unspecified) 13.4%
CCOC(=O)C1CSC(CC(=O)Nc2ccc(OC(F)(F)F)cc2)C(=O)N1 (stereo unspecified) 14%
